tim10-1 inh – growth inhibitors of tim10-1 mutant yeast | S. cerevisiae tim10-1 ts strain growth, BacTiter-Glo, 24 h | inhibition, % at 20 µM | hit rate 2.2% among 330,000 | AID 463190;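 active = inhibition of at least 40%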;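 also: mutant grown at 25 °C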
TIM10 inh – TIM10 yeast growth inhibition. S. cerevisiae TIM10 strain growth, BacTiter-Glo luminescence, 24 h. hit rate 1.4% among 330,000. inhibition, % at 10 µM;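 active = inhibition of 40% or more at the single tested concentration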;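 also: wild-type TIM10 isogenic control strain grown at permissive 25 °C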
MPTP block – blocks calcium-induced mitochondrial swelling; isolated mouse mitochondria, Ca2+ swelling absorbance, 30 min; inhibition, % at 10 µM; hit rate 1.4% among 360,000; AID 602449;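 active = inhibition of 50% or more, scaled per plate between neutral and stimulator controls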
tim23-1 inh – inhibits growth of tim23-1 mutant yeast; S. cerevisiae tim23-1 growth, BacTiter-Glo luminescence, 24 h; inhibition, % at 20 µM; hit rate 1.3% among 330,000;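 active = growth inhibition of the mutant yeast at or above 50%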;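 also: temperature-sensitive mutant grown at 25 °C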
Mdm2 MdmX PPI – inhibitors of human Mdm2/MdmX interaction | inhibition, % at 8 µM | O15151+Q00987 | hit rate 3% among 330,000 | SaOS-2 split-luciferase Mdm2/MdmX complementation, luminescence | AID 485346;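 active = inhibition of at least 50% at 8 µM in the primary screen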
Target sequence (O15151 whole entry, looked up): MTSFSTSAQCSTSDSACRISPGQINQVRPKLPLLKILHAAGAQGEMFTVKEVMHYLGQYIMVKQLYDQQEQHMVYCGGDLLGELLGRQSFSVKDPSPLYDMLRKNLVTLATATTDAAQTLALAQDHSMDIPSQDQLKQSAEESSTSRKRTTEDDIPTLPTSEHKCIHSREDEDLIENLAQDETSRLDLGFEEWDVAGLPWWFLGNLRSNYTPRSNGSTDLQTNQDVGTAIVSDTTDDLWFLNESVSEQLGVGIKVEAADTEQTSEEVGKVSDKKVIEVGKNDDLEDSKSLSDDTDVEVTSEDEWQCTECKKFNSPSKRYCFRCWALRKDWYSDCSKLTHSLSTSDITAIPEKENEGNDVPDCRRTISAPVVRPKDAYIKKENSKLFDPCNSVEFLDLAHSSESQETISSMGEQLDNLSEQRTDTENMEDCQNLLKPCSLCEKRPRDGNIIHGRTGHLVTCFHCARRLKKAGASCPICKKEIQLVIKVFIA
Target sequence (Q00987 whole entry, looked up): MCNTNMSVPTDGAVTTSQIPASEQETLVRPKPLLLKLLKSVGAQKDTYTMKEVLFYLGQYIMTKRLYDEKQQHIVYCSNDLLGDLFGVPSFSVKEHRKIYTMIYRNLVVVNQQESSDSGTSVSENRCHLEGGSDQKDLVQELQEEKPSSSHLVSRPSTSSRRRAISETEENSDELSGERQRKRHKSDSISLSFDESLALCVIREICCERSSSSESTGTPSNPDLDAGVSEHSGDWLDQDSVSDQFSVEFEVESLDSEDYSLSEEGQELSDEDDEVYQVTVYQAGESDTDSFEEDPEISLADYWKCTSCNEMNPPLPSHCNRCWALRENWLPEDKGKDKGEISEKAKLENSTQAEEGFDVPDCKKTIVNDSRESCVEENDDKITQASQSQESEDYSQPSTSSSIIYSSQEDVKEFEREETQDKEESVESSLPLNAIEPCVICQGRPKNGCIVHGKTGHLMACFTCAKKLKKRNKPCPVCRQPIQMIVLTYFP
Mdm2 MdmX conf – human Mdm2/MdmX binding inhibition, confirmed; luminescent assay; hit rate 55% among 10,000; shares compounds with Mdm2 MdmX PPI; inhibition, % at 8 µM; AID 489028; in the data active = inhibition above about 40%
Full FLuc ctr – counter-screen for Mdm2/MdmX inhibitors: full-length luciferase; shares compounds with Mdm2 MdmX PPI; SaOS-2 full-length luciferase counterscreen, luminescence; inhibition, % at 8 µM; hit rate 77% among 6,200; AID 504607;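 active = mean inhibition at 8 µM reaching about 37%, which flags the compound as non-specific, limit read from the data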;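 also: p53-null SaOS-2 cells with luciferase driven by a doxycycline-inducible promoter; compound on cells about two nights before reading with doxycycline added after day one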
Of the large screens only hits and unclear results are named; the others gave an inactive call (follow-up assays come after a bar, where shown). In the library only some 6.3% were active in any assay of this set; here they are far more common.

COc1cc(C(=O)NNC(=O)c2ccc3ccccc3n2)cc(OC)c1OC	none
Cn1c(=O)oc2cc(S(=O)(=O)N3CCCc4ccccc43)ccc21	Mdm2 MdmX PPI 54.6 | Mdm2 MdmX conf 59.2 | Full FLuc ctr 65.2
COc1cc(-c2ccc3oc(-c4ccsc4)c(C#CC4(O)CCCCC4)c3c2)cc(OC)c1OC	Mdm2 MdmX PPI 52 | Mdm2 MdmX conf inactive
COc1cc(OC)c(C(=O)/C=C/c2ccc(OCc3ccccc3)c(OC)c2)c(OC)c1	Mdm2 MdmX PPI 60.4 | Mdm2 MdmX conf inactive
COC(=O)Nc1ccc(S(=O)(=O)N2CCCc3cccc(O)c32)cc1	Mdm2 MdmX PPI 55.1 | Mdm2 MdmX conf 52.1 | Full FLuc ctr 62.6
Cc1cc(C)nc(N/N=C/c2sccc2C)n1	none
COC(=O)c1cc(=O)nc(NN=C2CCCCC2)s1	none (no result: tim10-1 inh, TIM10 inh, tim23-1 inh, Mdm2 MdmX PPI)
Cc1cc(N2CCN(C)CC2)nc2ccc(NC(=S)N3CCN(c4ccc(F)cc4)CC3)cc12	Mdm2 MdmX PPI 94.2 | Mdm2 MdmX conf inactive
COC(=O)c1ccc2nc(-c3ccc(F)cc3)c(CC3CCCCC3)n2c1	none (no result: tim10-1 inh, TIM10 inh, tim23-1 inh, Mdm2 MdmX PPI)
COc1ccc(CNC(=O)O[C@]23C[C@H]4C(=O)N(c5ccccc5)C(=O)[C@H]4C[C@@]2(O)CN(S(=O)(=O)c2ccc(C)cc2)C3)cc1OC	none (no result: tim10-1 inh, TIM10 inh, tim23-1 inh, Mdm2 MdmX PPI)
c1ccc(OCCOc2cccc3cccnc23)cc1	none
COc1ccc(-c2coc3cc4oc(=O)c5ccccc5c4cc23)cc1F	Mdm2 MdmX PPI 75 | Mdm2 MdmX conf 55 | Full FLuc ctr 58
O=C(CCCN1C(=O)/C(=C/c2ccccc2Cl)SC1=S)NNC(=O)c1ccncc1	none
CC1NC(=O)c2cc3ccccc3cc2-n2c1nc1cc(Cl)ccc1c2=O (centres undefined)	none (no result: tim10-1 inh, TIM10 inh, tim23-1 inh, Mdm2 MdmX PPI)
CC(C)c1cc(C(=O)NC2CCCc3c2cnn3-c2ccccc2F)no1 (centres undefined)	Mdm2 MdmX PPI 89.7 | Mdm2 MdmX conf 76.7 | Full FLuc ctr inactive
O=C(C[C@H]1C(=O)N(C2CCCCC2)C[C@@H]1c1ccccc1)Nc1ccc(Br)cc1	none (no result: tim10-1 inh, TIM10 inh, tim23-1 inh, Mdm2 MdmX PPI)
COC(=O)c1ccc(Nc2cc(C)nc3ccc(C)cc23)cc1	Mdm2 MdmX PPI 100.2 | Mdm2 MdmX conf 66.3 | Full FLuc ctr 52.1
Cc1ccc(CNC(=O)Cc2ccc(-c3ccccc3)cc2)cc1	Mdm2 MdmX PPI 57.6 | Mdm2 MdmX conf 60.8 | Full FLuc ctr 73.2
COc1ccccc1CCC(=O)Nc1ccc2c(c1)c(=O)n(C)n2Cc1cccc(C(F)(F)F)c1	none (no result: tim10-1 inh, TIM10 inh, tim23-1 inh, Mdm2 MdmX PPI)
COc1ccc(-c2oc3ccc(-c4cc(OC)c(OC)c(OC)c4)cc3c2C#Cc2ccccn2)cc1	Mdm2 MdmX PPI 85 | Mdm2 MdmX conf 64 | Full FLuc ctr 64
CCOc1ccc(Cl)cc1-c1cc(C(=O)NCc2cc(C(F)(F)F)cc(C(F)(F)F)c2)[nH]n1	none (no result: tim10-1 inh, TIM10 inh, tim23-1 inh, Mdm2 MdmX PPI)
COc1cccc(N(C(=O)c2ccco2)c2nc(-c3sc(NC(=O)c4ccco4)nc3C)cs2)c1	Mdm2 MdmX PPI 74 | Mdm2 MdmX conf 49 | Full FLuc ctr 62
Cc1cc(C(=O)NC2CCCc3c2cnn3-c2ccccc2F)nc(C)n1 (centres undefined)	none
COc1nc(Nc2nc3ccccc3c(=O)[nH]2)nc2ccc(C)cc12	Mdm2 MdmX PPI 65.5 | Mdm2 MdmX conf 42.8 | Full FLuc ctr 75.8
O=C(Oc1ccc2c(c1)OCO2)c1cc2c(s1)CCC2	Mdm2 MdmX PPI 97 | Mdm2 MdmX conf 78 | Full FLuc ctr inactive
COc1ccc2c(c1)O[C@H](c1ccc3c(c1)OCO3)[C@@H](OC(=O)Nc1cc(OC)c(OC)c(OC)c1)C2=O	Mdm2 MdmX PPI 61.3 (no result: MPTP block) | Mdm2 MdmX conf 62.3 | Full FLuc ctr 66.9
COc1cc(NC(=O)c2cccc3c2C(=O)N(Cc2cccnc2)C3)cc(OC)c1OC	Mdm2 MdmX PPI 51.6 | Mdm2 MdmX conf 47.6 | Full FLuc ctr 95.3
CCN1CCN(C(c2ccc(C(F)(F)F)cc2)c2ccc3cccnc3c2O)CC1 (centres undefined)	Mdm2 MdmX PPI 73.9 | Mdm2 MdmX conf 77.8 | Full FLuc ctr inactive
COc1ccc(C(=O)c2ccc3oc(-c4ccc(OC)cc4)c(-c4ccc(O)cc4)c3c2)cc1	Mdm2 MdmX PPI 66.0 | Mdm2 MdmX conf inactive
N#Cc1ccc(NC(=O)Nc2ccc(Oc3ccc(NC(=O)Nc4ccc(C#N)cc4)cc3)cc2)cc1	Mdm2 MdmX PPI 60.0 | Mdm2 MdmX conf 74.3 | Full FLuc ctr inactive
Cc1cc(C)cc(OCC(=O)Nc2cccc(-c3nnc(-c4ccco4)o3)c2)c1	Mdm2 MdmX PPI 83.0 | Mdm2 MdmX conf 40.4 | Full FLuc ctr 98.9
CC(C)Nc1cc(C(F)(F)F)nc(-c2ccccn2)n1	none
COCCCNC(=O)C[C@@H]1C[C@@]2(C(=O)OC)CC(C)(C)CC=C2N(Cc2ccccc2)C1=O	none (no result: tim10-1 inh, TIM10 inh, tim23-1 inh, Mdm2 MdmX PPI)
CCOc1ccc(-n2c(C)nc3c(cnn3-c3ccc(Cl)cc3)c2=O)cc1	none (no result: tim10-1 inh, TIM10 inh, tim23-1 inh, Mdm2 MdmX PPI)
CCCCCCC(=O)N(O)C1CC(=O)N(c2ccc(F)cc2)C1=O (centres undefined)	none
Cc1ccc(-n2c(O)c(C=NCc3ccccn3)c3ccccc3c2=O)cc1C	Mdm2 MdmX PPI 50.8 | Mdm2 MdmX conf inactive
Cc1csc(CN(C)C(=O)CC2C(=O)NCCN2Cc2ccccc2C)n1 (centres undefined)	none (no result: tim10-1 inh, TIM10 inh, tim23-1 inh, Mdm2 MdmX PPI)
COc1ccc(C(O)c2nc(-c3ccc(OC)c(OC)c3)cs2)cc1 (centres undefined)	none (no result: tim10-1 inh, TIM10 inh, tim23-1 inh, Mdm2 MdmX PPI)
CC(=O)NCCNc1nc2cc(-c3ccc(C(=O)N4CCN(C)CC4)cc3)sc2c(=O)n1C	none (no result: tim10-1 inh, TIM10 inh, tim23-1 inh, Mdm2 MdmX PPI)
CCCCN1C(=O)C(O)(CC(=O)c2ccco2)c2cc(Br)ccc21 (centres undefined)	Mdm2 MdmX PPI 65.2 | Mdm2 MdmX conf 50.6 | Full FLuc ctr 74.8
O=C(COc1ccccc1Br)c1ccc2c(c1)OCO2	none
O=C(NC1CCCCC1)c1[nH]c(C(F)(F)F)nc1-c1ccccc1	none (no result: tim10-1 inh, TIM10 inh, tim23-1 inh, Mdm2 MdmX PPI)
N/C(=N\OC(=O)c1cnn(-c2ccccc2)c1C(F)(F)F)c1cc(C(F)(F)F)cc(C(F)(F)F)c1	Mdm2 MdmX PPI 52 | Mdm2 MdmX conf inactive
Cc1ccc2c(c1)Oc1ccc(NC(=O)CCCl)cc1C(=O)N2	Mdm2 MdmX PPI 66.6 | Mdm2 MdmX conf 68.0 | Full FLuc ctr 101.5

From PubChem
